The target of assay [1] is Metallo-beta-lactamase type 2 (Klebsiella pneumoniae) (UniProt C7C422). Put plainly: qHTS to identify inhibitors of the New Delhi Metallo-beta-lactamase (NDM): assay validation screen against the NCATS LOPAC Collection (AID 1794843). The method, boiled down: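 Absorbance at 485 nm from nitrocefin turnover (50 uM solution added), read at plateau, gives the read-out. Compounds in DMSO were incubated first with 2 nM final NDM-1 in pH 7.0 HEPES buffer containing 1 uM ZnSO4 and 0.01% Tween20.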
In general terms: Quantitative high-throughput screening tests each substance at several concentrations.

The target in assay [2] is Glutathione peroxidase 1 (Homo sapiens) (UniProt P07203). Nature of the assay: Primary qHTS Assay for Inhibitors of Recombinant Selenoprotein Glutathione Peroxidase 1 (GPX1) (AID 1845191). Also: nearly all actives have a fitted effect of over 65% in size. The method, boiled down: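 GPX1 10 nM, GR 100 nM, GSH 1 mM, NADPH 0.5 mM, CHP 0.5 mM (final). 30-min cpd preincubation, RT. Ex340/Em450 read t=0, t=15 min.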
Assay [3] addresses Phospholipid hydroperoxide glutathione peroxidase GPX4 (Homo sapiens) (UniProt P36969). Nature of the assay: Primary qHTS Assay for Inhibitors of Recombinant Selenoprotein Glutathione Peroxidase 4 (GPX4) (AID 1845192). Also: nearly all actives have a fitted effect of over 65% in size. The procedure, abridged: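 qHTS, GR-coupled: GPX4 200 nM + cpd 30 min RT → GSH 1 mM, NADPH 0.5 mM, GR 100 nM → CHP 0.5 mM start; fluor 340/450 at t0 and t15 min; no-enzyme wells as control.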

Assay [4] can be described thus: Quantitative High-Throughput drug screen in 47 multiple myeloma cell lines against the NCATS MIPE library collection: FR4_PLB cell viability assay (AID 1918924; also: nearly all actives have a fitted effect of over 35% in size; also: potency is read from the fitted curve at half-maximal effect). The procedure, abridged:
(§1)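 qHTS of the MIPE 4.0 collection: 500 myeloma cells/well, 48 h drug exposure at 37C in 5% CO2, then CellTiter-Glo for 5 min at room temperature before luminescence reading.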

Assay [5] in a line: Quantitative High-Throughput drug screen in 47 multiple myeloma cell lines against the NCATS MIPE library collection: Delta47_JCRB cell viability assay (AID 1918925; also: nearly all actives have a fitted effect of over 45% in size; also: potency is read from the fitted curve at half-maximal effect). The procedure, abridged: (§2)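 Primary qHTS used for cherry-picking: cells at 500/well, library compounds for 48 h (37C, 5% CO2), luminescent ATP assay.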
The nature of assay [6]: Quantitative High-Throughput drug screen in 47 multiple myeloma cell lines against the NCATS MIPE library collection: EJM_DSMZ cell viability assay (AID 1918926; also: nearly all actives have a fitted effect of over 30% in size; also: potency is read from the fitted curve at half-maximal effect). The method, boiled down:
as §2

Assay [7] in a line: Quantitative High-Throughput drug screen in 47 multiple myeloma cell lines against the NCATS MIPE library collection: AMO1_DSMZ cell viability assay (AID 1918927; also: nearly all actives have a fitted effect of over 30% in size; also: potency is read from the fitted curve at half-maximal effect). The method, boiled down:
as §2

Assay [8] in a line: Quantitative High-Throughput drug screen in 47 multiple myeloma cell lines against the NCATS MIPE library collection: ARP1_JJKsccF8 cell viability assay (AID 1918928; also: nearly all actives have a fitted effect of over 40% in size; also: potency is read from the fitted curve at half-maximal effect). The method, boiled down:
(§3)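 CellTiter-Glo luminescence after 48 h exposure gives viability, scaled between DMSO-only (100%) and media-only (0%) controls. Library compounds are pinned onto 500 myeloma cells per well, incubated at 37C with 5% CO2.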

Assay [9] can be described thus: Quantitative High-Throughput drug screen in 47 multiple myeloma cell lines against the NCATS MIPE library collection: ARD_JJKsccE7 cell viability assay (AID 1918929; also: potency is read from the fitted curve at half-maximal effect). The method, boiled down:
as §2

Assay [10] is described as follows: Quantitative High-Throughput drug screen in 47 multiple myeloma cell lines against the NCATS MIPE library collection: Karpas620_DSMZ cell viability assay (AID 1918959). Also: nearly all actives have a fitted effect of over 30% in size. Also: potency is read from the fitted curve at half-maximal effect. The method, boiled down:
as §1

The nature of assay [11]: Quantitative High-Throughput drug screen in 47 multiple myeloma cell lines against the NCATS MIPE library collection: KMM1_JCRB cell viability assay (AID 1918960). Also: nearly all actives have a fitted effect of over 30% in size. Also: potency is read from the fitted curve at half-maximal effect. The procedure, abridged: as §3
Assay [12] is described as follows: Quantitative High-Throughput drug screen in 47 multiple myeloma cell lines against the NCATS MIPE library collection: Karpas417_ECACC cell viability assay (AID 1918961). Also: potency is read from the fitted curve at half-maximal effect. The note with it: Karpas417 myeloma viability, CellTiter-Glo ATP luminescence, 48 h; viability (% of DMSO): at 45.8 µM (top of the series). The procedure, abridged:
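Luminescent ATP measurement with CellTiter-Glo gives viability, scaled between DMSO-only wells (100%) and media-only wells (0%). Cells, 500 per well, faced library compounds for 48 hours at 37C.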
On the technique in general: Cellular ATP, detected with luciferase, serves as a proxy for viable cell number.

The nature of assay [13]: Quantitative High-Throughput drug screen in 47 multiple myeloma cell lines against the NCATS MIPE library collection: KHM11_PLB cell viability assay (AID 1918962). Also: nearly all actives have a fitted effect of over 35% in size. Also: potency is read from the fitted curve at half-maximal effect. The method, boiled down: as §1
Assay [14] addresses Luciferin 4-monooxygenase (Photinus pyralis) (UniProt P08659). Nature of the assay: Primary firefly luciferase (FLuc) qHTS assay for identification of artifact compounds. (AID 1845220). Also: nearly all actives have a fitted effect of over 60% in size. As to conditions: outcome: dose series up to 54.1 µM. The procedure, abridged: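 In this counter-screen for luciferase artifacts, test compounds met substrate (10 uM each luciferin and ATP) before 10 nM enzyme started the reaction. Light output was measured 5 min later.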

A short description of assay [15]: Primary fluorescence-based thiol-reactive (MSTI) qHTS assay for identification of artifact compounds. (AID 1845221).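 Also: thiol-reactive compounds lower the probe fluorescence signal; nearly all actives have a fitted effect of over 65% in size.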 The method, boiled down:
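A multi-concentration qHTS design tested compounds against 4 uM MSTI, pH 7.4 phosphate-buffered saline. Plates were protected from light for 1 h at room temperature before imaging fluorescence.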

The test system of assay [16] is Nanoluciferase (engineered Oplophorus gracilirostris luciferase). Put plainly: Primary Nanoluciferase (NLuc) qHTS assay for identification of artifact compounds. (AID 1845222).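 Also: NLuc secreted into diluted conditioned medium of S16 cells.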 The procedure, abridged:
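Using secreted nanoluciferase in S16 culture medium (0.22 um filtered, 1:55 dilution), compounds were preincubated 15 min at RT. Signal was generated with Nano-Glo reagent (1:100) over 5 min.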

A short description of assay [17]: Primary redox qHTS assay for identification of artifact compounds. (AID 1845223). The procedure, abridged:
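Redox-cycling detection via DTT (250 uM final) oxidation coupled to Amplex Red (25 uM)/HRP (250 mU/mL) in HBSS. 15 min preincubation plus 30 min after DTT, room temperature. Ex/Em 525/598 nm; 4-parameter Hill fit against DMSO and 10 uM DA3003.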

From PubChem BioAssay (NCATS) come the findings set out here.

Results filed as inconclusive are left out. The source made the active and inactive calls. Calls follow the shape of the dose curve; as a rule, active = well fitted curve in the direction sought with a large enough effect; inconclusive = small, poorly fitted or top-dose-only effect, or another doubt; inactive = no such curve, though single readings can be large; an effect the other way counts as inactive or inconclusive.

Sequence of Metallo-beta-lactamase type 2 (Klebsiella pneumoniae) (C7C422 whole entry, looked up): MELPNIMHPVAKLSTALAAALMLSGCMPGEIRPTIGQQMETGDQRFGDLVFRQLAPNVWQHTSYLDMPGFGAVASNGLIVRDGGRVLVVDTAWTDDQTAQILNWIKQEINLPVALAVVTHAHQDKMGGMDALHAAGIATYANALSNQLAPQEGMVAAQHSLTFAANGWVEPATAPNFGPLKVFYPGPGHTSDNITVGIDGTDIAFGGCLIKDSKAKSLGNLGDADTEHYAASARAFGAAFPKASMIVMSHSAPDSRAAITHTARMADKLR
Sequence of Phospholipid hydroperoxide glutathione peroxidase GPX4 (Homo sapiens) (P36969 whole entry, looked up): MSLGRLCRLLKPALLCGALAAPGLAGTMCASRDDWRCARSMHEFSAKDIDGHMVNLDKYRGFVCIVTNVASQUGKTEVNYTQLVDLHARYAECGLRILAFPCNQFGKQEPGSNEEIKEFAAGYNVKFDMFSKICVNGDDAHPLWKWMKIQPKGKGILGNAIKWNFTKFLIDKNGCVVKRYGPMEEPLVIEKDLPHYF
Sequence of Glutathione peroxidase 1 (Homo sapiens) (P07203 whole entry, looked up): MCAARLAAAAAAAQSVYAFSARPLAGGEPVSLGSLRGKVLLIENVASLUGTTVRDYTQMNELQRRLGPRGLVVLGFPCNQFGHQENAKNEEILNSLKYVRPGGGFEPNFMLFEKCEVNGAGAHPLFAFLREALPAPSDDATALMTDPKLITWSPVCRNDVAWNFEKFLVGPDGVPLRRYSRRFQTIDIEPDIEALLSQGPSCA

For the molecule `O=C1c2c(O)ccc(O)c2C(=O)c2c(NCCNCCO)ccc(NCCNCCO)c21`, the outcome in assay [1] was inactive. The Potency entry in [2] and in [3] was “inactive” in each case. Also, the Potency in assay [4] was 1.66 µM (active); in [5], 0.132 µM (active); in assay [6], 0.833 µM (active); in assay [7], 0.935 µM (active); in [8], 0.469 µM (active); in assay [9] it was 20.9 µM (active). The Potency is 5.26 µM (active) in assay [10], 4.18 µM (active) in assay [11], 16.6 µM (active) in [12] and 0.833 µM (active) in [13].

Turning to `CN1CCC(=C2c3ccccc3CC(=O)c3sccc32)CC1`, in assay [1], the molecule was classed as inactive. For the same molecule, the Potency entry in [2], in assay [3], in [4], in assay [8], in assay [9] and in assay [12] was “inactive” each time. Besides, the Potency in [5] is 8.33 µM (active); in assay [6], 20.9 µM (active); in assay [7], 16.6 µM (active).

Take `NCCS(=O)(=O)O`: the molecule was called inactive in assay [1]. The Potency entry in assay [2], in assay [3], in assay [4], in assay [5], in assay [6] and in assay [7] was “inactive” each time. In addition, the Potency entry in [8], in assay [9] and in assay [11] was “inactive” each time.

For the molecule `CC[C@@]1(O)C(=O)OCc2c1cc1n(c2=O)Cc2cc3c(CN(C)C)c(O)ccc3nc2-1`, the result in assay [1], in [14], in [15], in [16] and in [17] was inactive. Further, the Potency entry in [2] and in [3] was “inactive” each time. Further, the Potency in assay [4] is 2.64 µM (active); in assay [5], 0.469 µM (active); in assay [6], 0.935 µM (active); in assay [7], 0.264 µM (active); in assay [8], 2.96 µM (active); in [9] it was 2.64 µM (active). Further, the Potency in assay [10] is 3.72 µM (active); in assay [11], 1.32 µM (active); in [12], 0.743 µM (active); in [13] it was 1.66 µM (active).

Consider `Cn1cnc2c1c(=O)[nH]c(=O)n2C`, for which, in [1], the call was inactive. Also, the Potency entry in [2] and in assay [3] was “inactive” each time. Besides, the Potency in assay [4] was 26.4 µM (active); in assay [5], 14.8 µM (active); in assay [6], 20.9 µM (active); in [7] it was 9.35 µM (active); in assay [8] it was 14.8 µM (active); in assay [9], 7.43 µM (active). In addition, the Potency in assay [10] was 7.43 µM (active); in assay [11], 7.43 µM (active); in assay [12], 9.35 µM (active).

With `NC(=O)OCC(COC(N)=O)c1ccccc1`, the molecule was classed as inactive in assay [1]. For the same molecule, the Potency result in [2], in [3], in [4], in assay [5], in assay [6] and in [7] was “inactive” each time. Further, the Potency entry in assay [8], in [9], in assay [10], in assay [11] and in [13] was “inactive” throughout.

Take `CN(C)CCCN1c2ccccc2CCc2ccc(Cl)cc21`: the molecule was called inactive in assay [1]. For the same molecule, the Potency result in assay [2] and in assay [3] was “inactive” each time. The Potency is 1.18 µM (active) in assay [4]; 1.18 µM (active) in assay [5]; 0.264 µM (active) in assay [6]; 1.05 µM (active) in assay [7]; 8.33 µM (active) in [9]; 16.6 µM (active) in assay [10]. The Potency was 11.8 µM (active) in assay [11] and 3.32 µM (active) in [13].

Take `O=C(c1ccc(OCCN2CCCCC2)cc1)c1c(-c2ccc(O)cc2)sc2cc(O)ccc12`: in assay [1], the molecule was called inactive. Further, the Potency result in [2] and in assay [3] was “inactive” in each case. In addition, the Potency in assay [4] was 26.4 µM (active); in [5], 23.5 µM (active); in [7] it was 20.9 µM (active); in [9], 26.4 µM (active); in assay [10] it was 26.4 µM (active); in assay [11] it was 20.9 µM (active). Also, the Potency in [12] is 18.7 µM (active).
